Reference: PubChem BioAssay (Tox21)
Records with an inconclusive call do not appear. Activity calls are given as the source filed them. Unless noted, calls come from the whole dose curve.

Tests used:
[1] = Nuclear factor erythroid 2-related factor 2/antioxidant responsive element (Nrf2/ARE) small molecule agonists: qHTS cell viability counter screen in human keratinocytes (AID 1919968; active = well fitted curve in the direction sought with a large enough effect in the repeat runs; an effect the other way counts as inactive or inconclusive; note: nearly all actives have a fitted effect of over 55% in size; note: potency is the fitted concentration of half-maximal effect)
Outline: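 Fluorescence read-out from CellTiter-Fluor after 1 h at 37 C. Wells held HaCaT-derived ARE-luciferase reporter cells (1,500/well) treated 23 h with DMSO-dissolved compounds. Run in the same wells as the luciferase agonist read.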

[2] = Nuclear factor erythroid 2-related factor 2/antioxidant responsive element (Nrf2/ARE) small molecule agonists: luciferase reporter gene qHTS assay in human keratinocytes (AID 1919969); note: nearly all actives have a fitted effect of over 35% in size; note: potency is the fitted concentration of half-maximal effect
[3] = biological target: Gonadotropin-releasing hormone receptor (Homo sapiens) (UniProt P30968); assay: Human gonadotropin-releasing hormone receptor (GnRHR) small molecule agonists, calcium flux assay in GnRHR-HEK293 cells (AID 1920063); note: nearly all actives have a fitted effect of over 35% in size
Sequence of Gonadotropin-releasing hormone receptor (Homo sapiens) (P30968 whole entry, looked up): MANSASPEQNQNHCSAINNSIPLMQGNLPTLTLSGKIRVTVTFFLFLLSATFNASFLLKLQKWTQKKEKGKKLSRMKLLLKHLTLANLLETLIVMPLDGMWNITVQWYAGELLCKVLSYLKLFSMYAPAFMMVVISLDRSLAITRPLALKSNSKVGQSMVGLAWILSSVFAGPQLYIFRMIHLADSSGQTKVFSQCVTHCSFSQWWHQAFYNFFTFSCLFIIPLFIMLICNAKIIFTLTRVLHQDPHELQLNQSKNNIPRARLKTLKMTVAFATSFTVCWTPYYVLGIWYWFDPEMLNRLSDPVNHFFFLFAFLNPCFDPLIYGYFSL
Outline: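 Calcium-dye fluorescence, Ex/Em=480/540, recorded every 1 sec over 3 min after compound addition to GnRHR-HEK293 cells. Cells had been seeded 18 hours earlier and dye-loaded for 1 hour at 37 C. Fifteen concentrations, triplicates.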

[4] = G protein-coupled receptor (GPCR) small molecule agonists, calcium flux assay: HEK293 wild type cell line counter screen (AID 1920065)
Outline: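 Agonist mode; 18 h seeding at 37 C, 1 h dye load at 37 C; compounds pinned from DMSO, ATP as positive control; kinetic fluorescence 480/540 nm, 3 min, 1 s reads; 15 concentrations, triplicate.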

[5] = p53 small molecule agonists, cell-based qHTS assay with human liver microsomes: qHTS cell viability counter screen (AID 1963579); note: nearly all actives have a fitted effect of over 45% in size
Outline: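 After the 460/530 nm beta-lactamase read, CellTiter-Glo was added to the same wells and luminescence measured after 30 min at room temperature, giving viability of p53RE-bla cells treated 16 h with compounds plus microsomes and NADPH.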

[6] = p53 small molecule agonists, cell-based qHTS assay with rat liver microsomes: qHTS cell viability counter screen (AID 1963580); note: nearly all actives have a fitted effect of over 45% in size; note: potency is the fitted concentration of half-maximal effect
Outline: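 Luminescent ATP readout (CellTiter-Glo, 30 min at room temperature) reports viability of p53RE-bla HCT-116 cells after 16 h at 37 C with test compounds under metabolic activation by rat liver microsomes and NADPH at 0.5 mg/mL final each.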

[7] = biological target: 5-hydroxytryptamine receptor 2A (Homo sapiens) (UniProt P28223); assay: 5-hydroxytryptamine receptor 2A (HTR2A) small molecule antagonists, cell-based qHTS assay (AID 1963586); note: nearly all actives have a fitted effect of over 45% in size
Sequence of 5-hydroxytryptamine receptor 2A (Homo sapiens) (P28223 whole entry, looked up): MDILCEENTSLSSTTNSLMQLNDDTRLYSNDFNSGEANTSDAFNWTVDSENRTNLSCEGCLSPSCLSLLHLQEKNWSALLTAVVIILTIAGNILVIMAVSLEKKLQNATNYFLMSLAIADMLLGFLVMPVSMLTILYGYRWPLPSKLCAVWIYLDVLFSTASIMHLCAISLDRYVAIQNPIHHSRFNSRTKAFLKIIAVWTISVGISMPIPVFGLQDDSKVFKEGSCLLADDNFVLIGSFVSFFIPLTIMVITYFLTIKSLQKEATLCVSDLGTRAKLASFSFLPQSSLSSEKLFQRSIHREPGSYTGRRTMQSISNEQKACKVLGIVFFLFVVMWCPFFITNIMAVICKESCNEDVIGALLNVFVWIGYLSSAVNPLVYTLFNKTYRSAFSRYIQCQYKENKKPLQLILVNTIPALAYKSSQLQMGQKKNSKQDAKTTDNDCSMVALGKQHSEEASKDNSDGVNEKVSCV
Outline: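 CHO cells stably expressing human HTR2A were plated for 18 h at 37 C, then loaded with calcium dye for 1 h. Compounds were preincubated 5 min at room temperature before DOI (4 nM solution) was added. Kinetic fluorescence was read for 3 min.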

[8] = biological target: 5-hydroxytryptamine receptor 2A (Homo sapiens) (UniProt P28223); assay: 5-hydroxytryptamine receptor 2A (HTR2A) small molecule agonists, cell-based qHTS assay (AID 1963587); note: nearly all actives have a fitted effect of over 30% in size
Outline: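 HTR2A-CHO cells, plated 18 h at 37 C/5% CO2, dye-loaded 1 h at 37 C; compounds in DMSO added by pin tool (agonist mode). Intracellular calcium flux read as kinetic fluorescence on FDSS over 2 min at 1 s intervals.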

[9] = biological target: Muscarinic acetylcholine receptor M1 (Homo sapiens) (UniProt P11229); assay: Cholinergic receptor muscarinic 1 (CHRM1) small molecule antagonists, cell-based qHTS assay (AID 1963588); note: nearly all actives have a fitted effect of over 40% in size; note: potency is the fitted concentration of half-maximal effect
Sequence of Muscarinic acetylcholine receptor M1 (Homo sapiens) (P11229 whole entry, looked up): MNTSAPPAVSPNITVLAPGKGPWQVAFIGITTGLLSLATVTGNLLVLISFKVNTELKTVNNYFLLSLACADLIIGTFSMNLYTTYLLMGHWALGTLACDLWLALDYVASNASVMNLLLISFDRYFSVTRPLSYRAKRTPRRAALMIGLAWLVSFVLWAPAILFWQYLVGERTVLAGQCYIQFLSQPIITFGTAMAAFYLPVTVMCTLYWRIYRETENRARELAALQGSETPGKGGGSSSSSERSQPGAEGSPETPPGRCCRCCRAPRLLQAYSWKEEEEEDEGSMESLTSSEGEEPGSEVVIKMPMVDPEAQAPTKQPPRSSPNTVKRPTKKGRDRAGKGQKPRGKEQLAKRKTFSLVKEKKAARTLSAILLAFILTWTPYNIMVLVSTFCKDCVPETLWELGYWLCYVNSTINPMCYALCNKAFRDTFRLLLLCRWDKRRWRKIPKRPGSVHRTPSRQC
Outline: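 Compounds were tested at 15 concentrations in three independent runs. Dye-loaded CHRM1-CHO cells were exposed 5 min at room temperature before stimulation by acetylcholine added at 50nM. Intracellular calcium was read kinetically on FDSS for 3 min.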

[10] = biological target: Muscarinic acetylcholine receptor M1 (Homo sapiens) (UniProt P11229); assay: Cholinergic receptor muscarinic 1 (CHRM1) small molecule agonists, cell-based qHTS assay (AID 1963589); note: nearly all actives have a fitted effect of over 35% in size; note: potency is the fitted concentration of half-maximal effect
Outline: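 Calcium flux read-out: kinetic fluorescence at 1 sec intervals after pin-tool compound addition to dye-loaded CHRM1-CHO cells (human M1). Agonist mode; 15 concentrations tested in triplicate independent runs.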

[11] = cAMP Responsive Elements (CRE) small molecule agonists, cell-based qHTS assay (AID 1963590)
Outline: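 Beta-lactamase reporter readout: LiveBLAzer B/G FRET substrate, 2 h at room temperature, added after 3 h compound treatment of CRE-bla HEK 293T cells at 37 C/5% CO2.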

[12] = cAMP Responsive Elements (CRE) small molecule antagonists, cell-based qHTS assay (AID 1963591; active = well fitted inhibition curve with a large enough effect in the signal ratio in the repeat runs, not every such curve was filed as active; the % refers to the signal ratio)
Outline: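 HEK293T CRE-bla; 18 h preincubation; compound pin-transfer; NKH477 0.25 uM final, 3 h, 37 C; LiveBLAzer FRET substrate 2 h RT.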

[13] = biological target: Beta-2 adrenergic receptor (Homo sapiens) (UniProt P07550); assay: Adrenergic beta2 receptor (ADRB2) small molecule antagonists, cell-based qHTS assay (AID 1963592); note: series mostly up to about 92 µM; nearly all actives have a fitted effect of over 50% in size
Sequence of Beta-2 adrenergic receptor (Homo sapiens) (P07550 whole entry, looked up): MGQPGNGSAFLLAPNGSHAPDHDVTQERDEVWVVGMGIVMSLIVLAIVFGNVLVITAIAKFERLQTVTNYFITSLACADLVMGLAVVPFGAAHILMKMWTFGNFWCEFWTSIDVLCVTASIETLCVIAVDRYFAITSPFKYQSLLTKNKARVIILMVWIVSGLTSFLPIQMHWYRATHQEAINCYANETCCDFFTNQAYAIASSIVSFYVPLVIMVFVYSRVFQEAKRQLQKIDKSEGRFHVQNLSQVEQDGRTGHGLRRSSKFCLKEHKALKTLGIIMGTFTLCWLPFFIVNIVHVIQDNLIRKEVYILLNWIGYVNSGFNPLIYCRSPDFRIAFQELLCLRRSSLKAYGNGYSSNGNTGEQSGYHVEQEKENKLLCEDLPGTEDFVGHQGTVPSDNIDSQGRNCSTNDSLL
Outline: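 Assay format: CHO-ADRB2 cells, 18-20hr seeding at 37C/5% CO2, then compound plus 1nM isoproterenol agonist mix for 0.5hr RT. Homogeneous time-resolved fluorescence cAMP detection after 1hr, expressed as 665/615 nm ratio.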

[14] = biological target: D(2) dopamine receptor (Homo sapiens) (UniProt P14416); assay: Dopamine D2 receptor (DRD2) small molecule agonists, cell-based qHTS assay (AID 1963594); note: nearly all actives have a fitted effect of over 35% in size
Sequence of D(2) dopamine receptor (Homo sapiens) (P14416 whole entry, looked up): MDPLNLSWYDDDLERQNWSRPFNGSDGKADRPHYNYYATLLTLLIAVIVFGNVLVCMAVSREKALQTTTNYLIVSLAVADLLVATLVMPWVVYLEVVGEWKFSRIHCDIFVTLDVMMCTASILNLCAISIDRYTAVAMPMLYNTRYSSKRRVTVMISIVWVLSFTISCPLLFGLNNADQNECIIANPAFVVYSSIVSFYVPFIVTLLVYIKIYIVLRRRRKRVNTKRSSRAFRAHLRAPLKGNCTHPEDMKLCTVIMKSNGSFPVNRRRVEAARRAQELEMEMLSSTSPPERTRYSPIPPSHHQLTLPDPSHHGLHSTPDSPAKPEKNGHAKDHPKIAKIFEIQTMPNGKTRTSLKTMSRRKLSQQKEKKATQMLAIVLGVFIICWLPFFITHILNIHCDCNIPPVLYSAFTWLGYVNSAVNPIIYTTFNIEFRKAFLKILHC
Outline: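 HEK293 cells stably expressing DRD2 were cultured 24 h at 37 C, then given Ro20-1724 (0.1 mM final) and compounds for 10 min at room temperature. NKH477 (200nM) was then added for 30 min. cAMP was read by HTRF.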

[15] = biological target: D(2) dopamine receptor (Homo sapiens) (UniProt P14416); assay: Dopamine D2 receptor (DRD2) small molecule antagonists, cell-based qHTS assay (AID 1963595; active = well fitted inhibition curve with a large enough effect in the signal ratio in the repeat runs, with a control signal flat; the % refers to the signal ratio; note: potency is the fitted concentration of half-maximal effect)
Outline: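 DRD2-HEK293; 0.1 mM Ro20-1724; cpd 10 min RT; NKH477 200 nM + quinpirole 12 nM, 30 min RT; HTRF cAMP (cAMP-d2/anti-cAMP cryptate), 665/620 nm ratio after 1 h.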

[16] = p53 small molecule agonists, cell-based qHTS assay with rat liver microsomes (AID 1963578); note: potency is the fitted concentration of half-maximal effect
Outline: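 Metabolic activation is supplied by rat liver microsomes with NADPH (each 0.5 mg/mL final). p53RE-bla cells incubate with compound 16 h at 37 C; reporter activity is measured by LiveBLAzer fluorescence.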

[17] = p53 small molecule agonists, cell-based qHTS assay: qHTS cell viability counter screen (AID 1963581); note: nearly all actives have a fitted effect of over 45% in size; note: potency is the fitted concentration of half-maximal effect
Outline: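 Cytotoxicity read-out: ATP-based luminescence (CellTiter-Glo, 30 min RT) measured in the same wells as the p53 reporter assay, HCT-116 p53RE-bla cells, 16 h compound exposure at 37 C.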

[18] = biological target: KiSS-1 receptor (Homo sapiens) (UniProt Q969F8); assay: Human kisspeptin (KISS1R) small molecule agonists, calcium flux assay in KISS1R-HEK293 cells (AID 1920064; active = well fitted curve in the direction sought with a large enough effect in the repeat runs; an effect the other way counts as inactive or inconclusive)
Sequence of KiSS-1 receptor (Homo sapiens) (Q969F8 whole entry, looked up): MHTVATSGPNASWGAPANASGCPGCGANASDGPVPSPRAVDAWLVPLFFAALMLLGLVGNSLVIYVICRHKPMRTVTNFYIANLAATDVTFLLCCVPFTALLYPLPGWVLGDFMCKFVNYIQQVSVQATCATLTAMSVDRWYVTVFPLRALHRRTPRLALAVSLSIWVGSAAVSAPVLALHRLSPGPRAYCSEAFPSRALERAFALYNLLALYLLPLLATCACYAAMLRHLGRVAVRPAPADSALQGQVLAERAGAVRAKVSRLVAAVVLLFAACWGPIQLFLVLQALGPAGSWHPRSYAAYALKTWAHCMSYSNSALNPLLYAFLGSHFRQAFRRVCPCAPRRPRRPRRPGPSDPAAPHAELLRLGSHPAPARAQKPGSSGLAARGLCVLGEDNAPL
Outline: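 Calcium flux read-out: kinetic fluorescence at Ex/Em=480/540, 1 s intervals over 3 min, after pin-tool compound addition to dye-loaded KISS1R-HEK293 cells. Fifteen concentrations, triplicates.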

[19] = p53 small molecule agonists, cell-based qHTS assay with human liver microsomes (AID 1963577);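 note: p53 response element beta-lactamase reporter cells with liver microsomes plus NADPH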
Outline: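 Steps: plate p53RE-bla cells, incubate 5 h at 37 C; add compound in DMSO; add microsomes (0.5 mg/mL final) and NADPH (0.5 mg/mL final); incubate 16 h at 37 C; add LiveBLAzer, 2 h RT; read fluorescence.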

[20] = p53 small molecule agonists, cell-based qHTS assay (AID 1963582; active = well fitted activation curve with a large enough effect in the signal ratio in the repeat runs, not every such curve was filed as active; the % refers to the signal ratio)
Outline: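 Fluorescence intensity read-out of a beta-lactamase reporter under a p53 response element. Cells were exposed to DMSO-dissolved compounds for 16 h at 37 C, then developed with FRET substrate for 2 h at RT.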
% is set by controls: 0 for no effect and ±100 for the full control effect.

CC1CN1P(=O)(N1CC1C)N1CC1C (centres undefined)
inactive: Potency [1] | Potency [2] | Potency [3] | Potency [4] | Potency [5] | Potency [6] | Potency [7] | Potency [8] | Potency [9] | Potency [10] | Potency [11] | Potency [12] | Potency [13] | Potency [14] | Potency [15]

c1ccc2c(c1)[nH]c1cnccc12
inactive: Potency [1] | Potency [2] | Potency [3] | Potency [4] | Potency [6] | Potency [17] | Potency [8] | Potency [9] | Potency [10] | Potency [11] | Potency [12] | Potency [13] | Potency [14] | Potency [15]
active: Potency [16] 36.4 µM

CCCC[N+]1(C)[C@@H]2CC(OC(=O)[C@H](CO)c3ccccc3)C[C@H]1[C@@H]1O[C@@H]12 (some centres undefined)
active: Potency [9] 3.65 µM
inactive: Potency [1] | Potency [2] | Potency [18] | Potency [4] | Potency [19] | Potency [16] | Potency [5] | Potency [6] | Potency [17] | Potency [20] | Potency [7] | Potency [10] | Potency [12] | Potency [13] | Potency [14] | Potency [15]

COc1cnc(OC)n2nc(NS(=O)(=O)c3c(OCC(F)F)cccc3C(F)(F)F)nc12
inactive: Potency [1] | Potency [2] | Potency [18] | Potency [4] | Potency [19] | Potency [16] | Potency [5] | Potency [6] | Potency [17] | Potency [20] | Potency [8] | Potency [9] | Potency [10] | Potency [12] | Potency [13] | Potency [14] | Potency [15]

CC(O)C(=O)[O][Hg][c]1ccccc1 (centres undefined)
active: Potency [1] 1.72 µM | Potency [2] 0.864 µM | Potency [6] 8.14 µM | Potency [17] 2.89 µM | Potency [10] 54.9 µM | Potency [15] 2.73 µM
inactive: Potency [18] | Potency [4] | Potency [19] | Potency [7] | Potency [9]

CCCSC(=O)N(CCC)CCC
inactive: Potency [1] | Potency [2] | Potency [18] | Potency [4] | Potency [19] | Potency [5] | Potency [6] | Potency [17] | Potency [20] | Potency [8] | Potency [9] | Potency [10] | Potency [12] | Potency [13] | Potency [14] | Potency [15]

CCC[CH2][Sn]([CH2]CCC)([CH2]CCC)[O][Sn]([CH2]CCC)([CH2]CCC)[CH2]CCC
inactive: activation [18] 9.21% [at 6.97 µM] | activation [4] 2.41% [at 5.23 µM] | activation [19] -15.1% [at 5.99 µM] | activation [16] -3.45% [at 5.99 µM] | activity, negative = inhibition [9] 0.927% [at 5.58 µM] | activation [10] 7.77% [at 6.97 µM] | activation [14] 2.93% [at 8.39 µM]
active: Potency [1] 0.533 µM | Potency [2] 0.533 µM | Potency [6] 1 µM | Potency [17] 0.893 µM | Potency [15] 2.12 µM

ClCc1cccc(Cl)c1
inactive: Potency [1] | Potency [2] | Potency [18] | Potency [4] | Potency [19] | Potency [16] | Potency [5] | Potency [6] | Potency [17] | Potency [20] | Potency [8] | Potency [9] | Potency [10] | Potency [12] | Potency [13] | Potency [15]

CC(C)(C)NC[C@H](O)c1ccc(O)cc1Cl
inactive: Potency [1] | Potency [2] | Potency [18] | Potency [4] | Potency [19] | Potency [16] | Potency [5] | Potency [6] | Potency [17] | Potency [20] | Potency [9] | Potency [10] | Potency [12] | Potency [14]
active: Potency [15] 0.0841 µM
